Shown are actives, neighbours in structure and some others; about 1.3% of the full set was active somewhere.
S1P2 blocker: blocks the human S1P2 receptor | O95136 | cell-based S1P2 antagonist assay, inhibition at 5 uM | inhibition, % at 5 µM | hit rate 0.21% among 97,000 | AID 736; in the data active means inhibition above about 45%;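 further: CRE beta-lactamase reporter cells expressing human S1P2 stimulated with S1P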
GALR2 agonist: activates the human galanin receptor 2; O43603; GALR2-expressing cells, agonist activation read-out; activation, % (test concentration not listed); hit rate 0.48% among 140,000; in the data active means activation above about 5%, passing the limit was not always enough
Target sequence (O43603 whole entry, looked up): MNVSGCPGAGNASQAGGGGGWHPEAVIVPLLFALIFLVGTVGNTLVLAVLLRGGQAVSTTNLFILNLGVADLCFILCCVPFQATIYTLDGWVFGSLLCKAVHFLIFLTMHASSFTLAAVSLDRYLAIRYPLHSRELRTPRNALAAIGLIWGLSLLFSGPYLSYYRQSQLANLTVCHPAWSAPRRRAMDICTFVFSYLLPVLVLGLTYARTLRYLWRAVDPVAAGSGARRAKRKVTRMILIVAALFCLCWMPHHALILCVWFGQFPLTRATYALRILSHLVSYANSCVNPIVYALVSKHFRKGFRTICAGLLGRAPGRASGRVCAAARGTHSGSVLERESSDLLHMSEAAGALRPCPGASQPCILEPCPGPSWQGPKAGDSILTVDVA
GALR2 blocker: antagonists of human galanin receptor 2 (GALR2); O43603; hit rate 0.39% among 140,000; inhibition, % at 4 µM; GALR2-expressing cells, antagonist mode; AID 828; in the data active means inhibition above about 27%;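 further: cells stimulated with galanin 1-16 at roughly its EC80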
Phagocytosis inh: inhibitors of macrophage phagocytosis; AID 1029; hit rate 0.07% among 110,000; J774A.1 macrophage IgG-bead phagocytosis, imaging; inhibition, % at 5 µM;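 active means inhibition above the mean of the plate negative controls plus 5 SD, cut at about 13% in these data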;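 further: phagocytic index as fraction of beads internalized from green versus red external bead signal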
S1P2 ag: S1P2 (human) receptor agonism. S1P2-expressing cell line, agonist reporter read-out. hit rate 0.46% among 97,000. activation, % at 4.5 µM; in the data active means activation above about 16%
Numbers stand for hits; - = inactive; . = no result shown; [ ] = dose if it differs, or a comment.

SMILES	S1P2 blocker	GALR2 agonist	GALR2 blocker	Phagocytosis inh	S1P2 ag
Cc1cccc2cc(C(c3nnnn3CC3CCCO3)N3CCc4ccccc4C3)c(=O)[nH]c12 (stereo not given)	-	-	-	-	127.8
O=C(CSc1nc2ccccc2c(=O)n1-c1ccc(F)cc1F)c1c[nH]c2ccccc12	.	-	-	-	.
Cc1cc(C)n(-c2nc(Nc3ccccc3C(F)(F)F)nc(-n3nc(C)cc3C)n2)n1	59	-	-	.	-
N=c1c(-c2nc3ccccc3[nH]2)cc(C(=O)c2cccs2)nn1-c1ccccc1	-	-	-	.	21.6
CC(C)CCNC(=O)C(c1cccnc1)N(Cc1ccccc1)C(=O)Cn1nnc2ccccc21 (stereo not given)	-	-	-	.	-
COc1cc2c(cc1OC)C1=C(C#N)CC/C(=N\S(=O)(=O)c3ccccc3)N1CC2	-	-	-	-	49.2
N#C/C(=C/c1ccc(N2CCCCCC2)o1)c1ccc(Cl)cc1	48.8	-	-	-	-
COc1ccc([N+](=O)[O-])cc1NC(=O)c1cn(-c2ccc(Cl)cc2)c(=O)c2ccccc12	.	-	-	-	.
O=C1C2C3C=CC(CO)(O3)C2C(=O)N1c1ccccc1-c1ccccc1 (stereo not given)	.	-	75.6	-	.
c1ccc2[nH]c(CSc3ncnc4c3oc3ccccc34)nc2c1	-	-	-	.	32
CCn1c(=O)cc(SCC(=O)Nc2cc(OC)c(OC)c(OC)c2)c2ccccc21	-	-	-	-	20
O=C(NC(=O)c1cccc(OC(F)(F)C(F)F)c1)OC1CCS(=O)(=O)C1 (stereo not given)	.	5.7	-	-	.
COC(=O)c1cc(OC)c(OC)cc1NC(=O)c1ccco1	.	-	-	-	.
COc1ccc(CC(=O)Nc2ccc(-c3cn4ccc(C)cc4n3)cc2)cc1	-	-	-	-	-
CCOC(=O)C1=C(N)OC2=C(C(=O)CC(C)(C)C2)C1c1ccccc1OCC#N (stereo not given)	-	-	-	-	-
COc1cc(CCN2C(=O)N[C@@H](CCc3ccccc3)C(C(C)=O)=C2C)cc(OC)c1OC	.	-	-	.	.
O=C(N/N=C\c1cc(Cl)ccc1O)c1ccc(S(=O)(=O)N2CCCCC2)cc1	.	6.9	-	.	.
CC(C)=C1C2CCC1C1C(=O)N(c3nc(-c4ccccc4)c(C)s3)C(=O)C21 (stereo not given)	.	-	-	-	.
N#Cc1c(N)n(C2CCCCC2)c2nc3ccccc3nc12	-	17	-	-	22
COc1cc2c(cc1OC)C1=C(C#N)CCC(=O)N1CC2	-	-	-	.	62.2
O=C(Nc1ccc(N2CCN(C(=O)c3ccco3)CC2)c(Cl)c1)c1cc2ccccc2o1	65	-	-	-	-
N#C/C(=C\c1cn(-c2ccccc2)nc1-c1cccnc1)c1nnc2n1CCCCC2	-	-	-	-	-
Cc1ccc2nc(/C(C#N)=C\c3ccc(Oc4ccc([N+](=O)[O-])cn4)cc3)[nH]c2c1	.	-	-	-	.
Cc1ccc(-c2nnc3c4ccccc4c(C)nn23)cc1S(=O)(=O)N1CCN(CCO)CC1	-	-	-	-	17
Cc1c(NC(=O)c2cc(-n3cnnc3)ccc2Cl)cccc1-c1nc2ccccc2o1	55.7	-	-	.	-
SMILES	S1P2 blocker	GALR2 agonist	GALR2 blocker	Phagocytosis inh	S1P2 ag
COC(=O)c1cn[nH]c1NC(=S)Nc1ccccc1C	-	-	-	.	57
O=[N+]([O-])c1ccccc1N/N=C/c1c[nH]c2ccccc12	-	-	-	.	-
Nc1nc2c3ccccc3nc(C3CC3)n2n1	-	-	-	-	24.3
c1ccc2c(c1)[nH]c1c(N3CCSCC3)ncnc12	48	-	32	.	-
O=C(CSc1ccc2ccccc2n1)Nc1nsc(-c2ccc(Cl)cc2)n1	.	-	-	31[artifact]	.
O=C(NCCSCc1ccccc1)c1ccc(F)cc1	.	-	-	-	.
O=C(Nc1ccc(N2CCN(C(=O)c3ccccc3)CC2)c(Cl)c1)c1ccco1	-	-	-	-	-
O=C(CSc1nc2ccccc2[nH]1)Nc1nc(-c2ccc(Br)cc2)cs1	.	-	-	-	.
CCCn1c(N)c(C(=O)CSc2nc3ccccc3n2CCC#N)c(=O)n(C)c1=O	-	-	-	-	25.6
Cc1ccc(C2CC(c3ccccc3)=NN2C(=O)CSc2nnc(-c3ccc(Cl)cc3)o2)o1 (stereo not given)	-	-	-	-	-
N=c1c(C(=O)NCc2ccc(F)cc2)cc2c(=O)n3ccccc3nc2n1CCCN1CCOCC1	.	9.7	-	-	.
Cc1sc2nc(CSc3ccc([N+](=O)[O-])c(C(F)(F)F)c3)[nH]c(=O)c2c1C	.	-	-	-	.
Cc1ccc(S(=O)(=O)Nc2cccc3cccnc23)cc1	-	-	-	-	-
Cc1ccc2nc(-c3ccc(SCC(=O)Nc4nc(C)cs4)nc3)[nH]c2c1	.	-	-	-	.
O=C(CSc1nnc2ccccn12)Nc1cccc(-c2nc3ccccc3s2)c1	.	5.7	-	.	.
Cn1c(C(=O)N2CCN(c3ncccn3)CC2)cc2c(=O)n(C)c3ccccc3c21	-	-	-	-	-
COc1ccc(/C=C2/SC(=O)N(CCC(=O)Nc3ccccc3)C2=O)cc1OC	.	-	-	-	.
CC(=O)c1cccc(NS(=O)(=O)c2ccc(N/C=C\C(=O)c3ccc(C)cc3)cc2)c1	67	-	-	-	-
Cc1c(C)n(C(=O)CSc2nc3ccccc3[nH]2)c2ccccc12	-	-	-	-	-
COc1ccc(OCC(=O)NCCCN2CCOCC2)cc1	-	-	-	.	-
COc1ccc(N(CC(=O)N/N=C/c2ccc(-c3ccc([N+](=O)[O-])cc3)o2)S(=O)(=O)c2ccc(C)cc2)cc1Cl	50.4	-	-	-	-
O=S(=O)(c1ccc(Cl)cc1)n1nnc2ccccc21	-	-	-	.	-
COc1ccccc1NC(=O)CSc1ncnc2c1oc1ccccc12	-	-	-	-	24.0
COC(C(=O)Nc1ccc(S(=O)(=O)Nc2cccc3ccccc23)cc1)c1ccccc1 (stereo not given)	.	-	-	-	.
CCCN1CCC(NC(=O)Nc2ccccc2C(=O)OC)CC1	-	-	-	-	-
SMILES	S1P2 blocker	GALR2 agonist	GALR2 blocker	Phagocytosis inh	S1P2 ag
O=C(COC(=O)C1CCN(S(=O)(=O)c2ccc3c(c2)OCCO3)CC1)Nc1cccc2ccccc12	.	-	-	-	.
CCOC(=O)c1csc(NNC=O)n1	.	-	-	-	.
Cc1ccccc1NC(=O)c1ccccc1NC(=O)CCC(=O)O	.	-	-	-	.
CC(C)CC1=NN(C(=O)c2ccncc2)C(O)(C(F)(F)F)C1 (stereo not given)	.	-	-	-	.
CCOC(=O)c1c(-c2ccc(F)cc2)csc1NC(=O)c1c(-c2ccccc2)noc1C	.	-	-	129.4[artifact]	.
CC(=O)C1=C(O)C(=O)N(CC#N)C1c1cccs1 (stereo not given)	-	-	-	-	37
CSc1cc(-c2ccc(Cl)cc2)n(Cc2ccccc2)c(=O)c1C#N	-	438.3	-	-	-
Cc1cc(-c2cc(-c3ccc(Cl)cc3)nc(N)c2C#N)co1	-	9.9	-	.	19
Cc1ccccc1C(=O)O/N=C(\N)c1ccncc1	.	-	-	-	.
O=C(Cn1cc(C(F)(F)F)ccc1=O)N/N=C/c1ccc(Cl)cc1	.	-	-	-	.
O=C(Nc1ccc(-c2nc3ncccc3o2)cc1)c1ccco1	-	-	-	-	-
N=c1c(-c2nc3ccccc3[nH]2)cc(C(=O)c2ccco2)nn1-c1ccccc1	.	-	-	-	.
Cc1ccccc1OCC(=O)OC(C(=O)c1ccccc1)c1ccccc1 (stereo not given)	.	-	-	-	.

Screening results as filed in PubChem BioAssay.
